These results are taken from publication PMC5540273 (PLoS ONE, 2017).

The test system of one assay is T1, p38-alpha.
T1 construct: gene MAPK14

The next assay has as its system AAK1. The following applies: concentration: 1 μM, replicates: in singlicate; n = 1.
For a further assay, the system named is ABL1-nonphosphorylated. Particulars: concentration: 1 μM, replicates: in singlicate; n = 1.
Another assay concerns ABL1-phosphorylated. Particulars: concentration: 1 μM, replicates: in singlicate; n = 1.
For a further assay, the system named is ABL2. Particulars: concentration: 1 μM, replicates: in singlicate; n = 1.
For the next assay, the system named is ACVR1B. Particulars: concentration: 1 μM, replicates: in singlicate; n = 1.

Some results are limits rather than exact numbers.
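Throughout, for %Inh: KINOMEscan kinase panel screen.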
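Throughout, for Kd: kd values determined as follow-up on hits from a single-replicate KINOMEscan panel screen.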

`CNCc1ccc2nc(NC(=O)c3ccc(C(C)(C)C)cc3)cn2c1` yielded a Kd in the assay with p38-alpha of more than 10 µM. The “%Inh” value came out at 0% with AAK1; 13% in the assay with ABL1-nonphosphorylated; 12% in the assay with ABL1-phosphorylated; 1% with ABL2; 0% with ACVR1B.

On to `Fc1ccc(-c2nc[nH]c2-c2ccncc2)cc1` [SB-217360], for which binding with p38-alpha was put at a Kd of 0.067 µM. In addition, the “%Inh” value in the assay on AAK1 came to 0%; with ABL1-nonphosphorylated, 4%; with ABL1-phosphorylated, 33%; with ABL2, 0%; in the assay with ACVR1B, 13%.

Consider `Cn1cncc1C(=O)NC1CCN(c2ccnc(Nc3ccc(F)cc3)n2)C1` (stereo not drawn) [GSK1379717], for which the Kd in the assay on TXK and in the assay on ZAK was more than 10 µM throughout. The “%Inh” value is on record as 31% in the assay with AAK1; 0% with ABL1-nonphosphorylated; 4% in the assay on ABL1-phosphorylated; 0% with ABL2; 0% in the assay on ACVR1B.

Take `COC(=O)C(NC(=O)NC1CCN(c2ccnc(Nc3ccc(F)cc3)n2)C1)c1ccccc1` (stereo not drawn) [GSK1379712]: the “%Inh” value turned out to be 5% in the assay with AAK1; 0% in the assay on ABL1-nonphosphorylated; 0% in the assay on ABL1-phosphorylated; 0% in the assay on ABL2; 0% with ACVR1B.

For `COc1ccc(CSc2nnc(-c3ccc4c(c3)CCO4)o2)cc1`, the “%Inh” value in the assay with AAK1 is reported as 8%; in the assay on ABL1-nonphosphorylated, 28%; in the assay with ABL1-phosphorylated it was 0%; with ABL2 it was 8%; in the assay on ACVR1B, 0%.

Consider `COc1ccc(Nc2nccc(N3CCC(NC(=O)C(C)c4ccc(Cl)cc4)C3)n2)cc1` (stereo not drawn) [GSK1379735], for which the “%Inh” value in the assay with AAK1 stood at 14%; in the assay on ABL1-nonphosphorylated it was 0%; in the assay with ABL1-phosphorylated, 0%; with ABL2 it was 18%; in the assay on ACVR1B it was 19%.

In the case of `Cc1nccc(-c2c(-c3ccc(F)cc3)ncn2CCCN2CCOCC2)n1.Cl` [SB-282975], the “%Inh” value in the assay on AAK1 is 0%; in the assay with ABL1-nonphosphorylated, 26%; in the assay with ABL1-phosphorylated it was 0%; in the assay on ABL2, 22%; in the assay on ACVR1B, 36%.

`CC(=O)c1c(C)c2cnc(Nc3ccn(C)n3)nc2n(C2CCCC2)c1=O`: the “%Inh” value in the assay with AAK1 was 0%; in the assay on ABL1-nonphosphorylated, 0%; in the assay with ABL1-phosphorylated it was 0%; in the assay on ABL2 it was 0%; in the assay on ACVR1B, 2%.

Turning to `COc1cccc(NC(=O)Nc2ccc(C)c(-c3ccc(C(=O)Nc4ccncc4)cc3)c2)c1` [GSK1398474], the “%Inh” value with AAK1 came to 0%; in the assay on ABL1-nonphosphorylated, 4%; in the assay on ABL1-phosphorylated, 0%; in the assay on ABL2 it was 21%; with ACVR1B, 0%.

Turning to `Cc1ccc(NC(=O)Nc2ccc(Cl)cc2)cc1-c1ccc(C(=O)Nc2ccncc2)cc1` [GSK1398472], the “%Inh” value is given as 0% with AAK1; 2% in the assay with ABL1-nonphosphorylated; 5% with ABL1-phosphorylated; 28% with ABL2; 0% in the assay with ACVR1B.

In the case of `CNc1nc(-c2ccc3c(N)n[nH]c3c2)cc(N2C[C@@H](C(=O)NC3CCCCC3)OC[C@H]2C)n1` [GSK2375584], the “%Inh” value in the assay with AAK1 is listed as 40%; in the assay on ABL1-nonphosphorylated, 6%; in the assay with ABL1-phosphorylated it was 0%; in the assay on ABL2 it was 3%; with ACVR1B, 0%.

As for `CCn1c(-c2ccccc2)nc2cnccc21` [SB-733416], the “%Inh” value was found to be 0% in the assay with AAK1; 0% in the assay with ABL1-nonphosphorylated; 13% in the assay on ABL1-phosphorylated; 5% with ABL2; 0% in the assay on ACVR1B.

In the case of `CC(C)c1cc(-c2ccc3c(N)n[nH]c3c2)nc(N)n1` [GSK2250882], the “%Inh” value in the assay on AAK1 stood at 53%; with ABL1-nonphosphorylated, 0%; in the assay on ABL1-phosphorylated it was 0%; in the assay with ABL2 it was 13%; with ACVR1B it was 0%.

Turning to `COc1ccc(-c2coc3ccc(-c4nnc(C)o4)cc23)cc1`, the “%Inh” value amounted to 0% in the assay with AAK1; 32% in the assay with ABL1-nonphosphorylated; 7% in the assay on ABL1-phosphorylated; 0% in the assay on ABL2; 12% in the assay with ACVR1B.

For the compound `CS(=O)(=O)Cc1ccc(Nc2nccc(-c3c(-c4cccc(NC(=O)C5CCCCC5)c4)nn4ncccc34)n2)cc1` [GSK350559], the “%Inh” value amounted to 0% in the assay with AAK1; 8% in the assay with ABL1-nonphosphorylated; 15% with ABL1-phosphorylated; 5% with ABL2; 0% in the assay with ACVR1B.

For `CCCCc1nn2ncccc2c1-c1ccnc(NC2CC2)n1` [GW684374], the “%Inh” value is 14% with AAK1; 0% in the assay with ABL1-nonphosphorylated; 0% with ABL1-phosphorylated; 0% in the assay with ABL2; 0% in the assay on ACVR1B.

In the case of `CCc1ccc(-c2ccc3c(c2)-c2n[nH]cc2S(=O)(=O)N3C)cc1`, the “%Inh” value in the assay with AAK1 is recorded as 15%; in the assay on ABL1-nonphosphorylated, 26%; in the assay on ABL1-phosphorylated, 0%; in the assay with ABL2 it was 0%; in the assay with ACVR1B, 0%.

In the case of `CC(C)c1ccc(O)cc1Nc1ccnc2ccc(C(F)(F)F)cc12` [GW482059], the “%Inh” value was 0% in the assay with AAK1; 0% in the assay with ABL1-nonphosphorylated; 0% in the assay on ABL1-phosphorylated; 3% with ABL2; 0% in the assay on ACVR1B.

For the compound `COc1ccc(Nc2nccc(-c3ccc(NC(=O)c4cc5cc(F)ccc5[nH]4)cc3)n2)cc1` [GSK1229496], the “%Inh” value in the assay on AAK1 is reported as 65%; in the assay on ABL1-nonphosphorylated it was 0%; in the assay on ABL1-phosphorylated, 0%; with ABL2 it was 0%; in the assay with ACVR1B, 23%.
